# Bioassay records: PubChem BioAssay, National Center for Advancing Translational Sciences (NCATS)
# CHX counter: counter-screen for Shiga toxin inhibitors: cycloheximide protein synthesis inhibition; cell reporter, cycloheximide protein synthesis inhibition counterscreen; max response, %; hit rate 12% among 300,000; in the data active = max response mostly above about 13%, no sharp cut-off; inactive = mostly below about 14%; note: read at 38.3 µM for the half of the compounds with a filed dose
# RE007 growth inh: less growth of the S. pombe RE007 Vpr strain. hit rate 0.21% among 360,000. AID 651644. S. pombe RE007 Vpr strain, BacTiter-Glo ATP luminescence, 24 h. Potency, µM (top dose mostly 92.2 µM), hits mostly inhibitors; active = well fitted falling curve with a large enough effect; inconclusive = small, poorly fitted or top-dose-only effect; inactive = no such curve, though single readings can be large or run the other way; note: nearly all actives have a fitted effect of over 50% in size
#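 Fission yeast strain RE007, carrying one chromosomally integrated HIV-1 vpr copy, was seeded at OD 0.01 in PMG+AL medium with 23 nL pinned compound. After 24 h at 30 °C and 99% humidity, viability was read by BacTiter-Glo luminescence.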
# Shiga toxin inh: blocks Shiga toxin action in Vero cells | Vero cells, Shiga toxin protein synthesis inhibition reporter | inhibition, % at 38.7 µM | hit rate 9.2% among 290,000 | AID 2315; in the data active = inhibition mostly above about 28%, no sharp cut-off; inactive = mostly below about 43%
# TbPYK inhibitor: T. brucei pyruvate kinase inhibition. TbPYK enzyme, Kinase-Glo Plus ATP luminescence, 45 min. Potency, µM (series often up to 76.8 µM), hits mostly inhibitors. hit rate 0.12% among 410,000; note: nearly all actives have a fitted effect of over 50% in size
#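 T. brucei PYK with substrate was exposed to pin-transferred compounds across a concentration series, then started with 130 uM ADP (final). After 45 min at room temperature, Kinase-Glo Plus luminescence was read, normalized and curve-fitted.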
# FBPA Giardia inh: inhibitors of Giardia lamblia fructose-1,6-bisphosphate aldolase; A8B2U2; purified Giardia FBPA; Potency, µM (doses to about 59.6 µM), hits mostly inhibitors; hit rate 0.71% among 290,000; note: nearly all actives have a fitted effect of over 55% in size
#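 Giardia FBPA (40 nM reagent) was preincubated 10 min at RT with compound (up to 57.5 uM final), then substrate plus GAPDH/TPI/NAD/arsenate coupling system with diaphorase/resazurin was added; resorufin fluorescence (525/598 nm) was read after 20 min.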
# LmPK inhibitor: inhibitors of Leishmania mexicana pyruvate kinase | hit rate 0.37% among 290,000 | Q27686 | purified LmPK, Kinase-Glo ATP luminescence, 1 h | Potency, µM (titrated, usually from 57.5 µM), hits mostly inhibitors | AID 1721
# Target sequence (Q27686 whole entry, looked up): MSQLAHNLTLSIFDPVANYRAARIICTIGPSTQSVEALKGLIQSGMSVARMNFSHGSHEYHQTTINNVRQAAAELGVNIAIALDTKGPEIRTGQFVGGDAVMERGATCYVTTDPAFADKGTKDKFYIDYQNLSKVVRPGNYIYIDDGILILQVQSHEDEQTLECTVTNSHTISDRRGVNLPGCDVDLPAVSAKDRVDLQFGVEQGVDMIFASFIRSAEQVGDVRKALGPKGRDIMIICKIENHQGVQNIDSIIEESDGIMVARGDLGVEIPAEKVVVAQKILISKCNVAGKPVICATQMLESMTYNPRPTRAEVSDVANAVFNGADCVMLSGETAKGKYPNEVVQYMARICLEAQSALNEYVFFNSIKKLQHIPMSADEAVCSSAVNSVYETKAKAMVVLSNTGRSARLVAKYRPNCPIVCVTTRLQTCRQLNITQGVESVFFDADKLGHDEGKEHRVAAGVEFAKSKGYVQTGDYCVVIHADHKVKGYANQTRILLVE
#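 ATP generated from ADP (0.1 mM) and PEP (0.5 mM) by 0.1 nM LmPK over 1 h at room temperature (pH 7.2 imidazole buffer) was detected by coupled luciferase luminescence. Values were normalized to uninhibited and no-enzyme wells.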
# A number is an active result; n = inactive; u = inconclusive; x = no result given; + = active, no number; [ ] = dose if it differs, or a comment. This excerpt belongs to a sample that is enriched for hits. Unless noted, calls come from the whole dose curve; as a rule, active = well fitted curve in the direction sought with a large enough effect; inconclusive = small, poorly fitted or top-dose-only effect, or another doubt; inactive = no such curve, though single readings can be large; an effect the other way counts as inactive or inconclusive.
SMILES,CHX counter,RE007 growth inh,Shiga toxin inh,TbPYK inhibitor,FBPA Giardia inh,LmPK inhibitor
c1ccc(CSc2nc3ccccc3[nH]2)cc1,44,n,57,n,n,u
O=c1[nH]c(SCc2ccccc2)nc2[nH]ncc12,n,n,28,n,n,n
COc1ccc(C(=O)CCC(=O)Nc2cc(C)ccc2C)cc1,x,x,x,n,x,x
Cc1nc2ccn(Cc3cccs3)c(=O)c2cc1C(=O)N1CCN(c2ccccc2)CC1,x,x,x,n,x,x
O=C(Nc1cccc2ncccc12)c1ccco1,n,n,n,n,n,n
CCC1CCCCN1C(=O)CCn1c(=O)oc2ccccc21 (centres undefined),x,n,x,n,x,x
CCCCc1ccc(NC(=S)N2CCN(C)CC2)cc1,20,n,n,n,n,n
COc1cc(/C=N/NC(=O)c2ccc(C)nc2)cc([N+](=O)[O-])c1O,n,n,n,n,n,n
COc1ccc(OC(=O)c2cc(-c3ccc4c(c3)OCCO4)on2)cc1,x,x,x,n,x,x
CN(C)c1ccc(CNC(=O)c2cc3cc(S(=O)(=O)N4CCCCC4)ccc3n2C)cc1,x,x,x,n,x,x
O=C(Nc1ccc2c(c1)C(=O)N(C1CCCCC1)C2=O)C1CCCO1 (centres undefined),9.6,n,n,n,n,n
COc1cccc(CNC(C)(C)CO)c1OCc1ccc(Cl)cc1,n,n,n,n,n,n
CCCOc1cc(N)ccc1C(=O)OCCN(CC)CC,x,n[18.4 µM],x,n,n,x
CC1(C)C(CSc2nc3ccccc3[nH]2)C1(Cl)Cl (centres undefined),n,n,72,n,n,n
O=C(N/N=C/c1cc2c(c([N+](=O)[O-])c1)OCO2)c1ccncc1,n,n,x,n,n,n
Cc1c(Cl)cccc1NC(=S)NCc1cccn1C,51.6,n,n,n,n,n
O=S(=O)(c1ccc(-c2nnco2)cc1)N1CCCCC1,n,n,n,n,n,n
Cn1cc([N+](=O)[O-])c(C(=O)N/N=C/c2ccc3c(c2)OCO3)n1,20,n,43,n,n,n
CCN(c1ccccc1)c1ncnc2c1cnn2-c1ccccc1,26,n,65,n,n,n
COc1ccc(-c2csc(COC(=O)C(C)(C)C)n2)cc1,30,n,75,n,n,n
CNC(=O)c1c(NC(=O)CCS(=O)(=O)c2ccc(F)cc2)sc(C)c1C,x,n,x,n,x,x
O=C(Nc1ccccc1F)c1ccc(-c2cccc([N+](=O)[O-])c2)o1,22,n,63,n,x,n
COC(=O)c1cc2oc3ccccc3c2n1CC(=O)Nc1ccc(C)cc1Cl,x,x,x,n,x,x
COc1ccc(-n2c(COc3ccc(C)cc3)n[nH]c2=S)cc1,n,n,n,u,u,n
O=C(Nc1ccccc1F)Nc1ccc([N+](=O)[O-])cc1Cl,9.8,n,29,n,n,n
SMILES,CHX counter,RE007 growth inh,Shiga toxin inh,TbPYK inhibitor,FBPA Giardia inh,LmPK inhibitor
Cc1cccc(OCCSCc2nc3ccccc3[nH]2)c1,n,n,n,n,x,n
CSC(=CC(=O)c1ccccc1)SC,25.1,n,65.9,n,n,n
COc1ccccc1CN1CCC(CNS(=O)(=O)c2cc(-c3onc(C)c3C)ccc2OC)CC1,n,n,n,n,n,n
Cc1ccc(-n2nc3ccc(N)cc3n2)cc1Cl,32,n,67,n,n,n
CCCCc1ccc(NC(=S)N2CCN(C(=O)OCC)CC2)cc1,n,n,n,n,n,n
COCC(C)N=C1NN=C(c2c[nH]c3ccccc23)CS1 (centres undefined),64,n,53,n,n,n
CC(C)(C)NC(=O)c1ccc2c(c1)C(=O)N(C1CCCCC1)C2=O,48,n,80,n,n,n
COc1ccc(OCc2n[nH]c(=S)n2Cc2ccco2)cc1,n,n,n,2.8µM,n,n
Cc1ccc(-n2nc3ccc(N)cc3n2)c(C)c1,17,u,x,n,n,n
O=C(CSc1nnc(-c2cccc(F)c2)o1)N1CCCC1,23,n,n,n,x,n
CCN=C1NN=C(c2c[nH]c3ccccc23)CS1,32,n,38,u,n,n
COc1ccc(-c2nnc(SCC(=O)N3CCOCC3)o2)cc1,n,n,122,n,n,n
COC(=O)CSc1ncc2c(n1)-c1ccccc1N(Cc1ccc(Cl)cc1)S2(=O)=O,x,x,x,n,x,x
Nc1nn(-c2ccccc2)c(N)c1N=Nc1ccc2c(c1)OCO2,44,n,+,n,n,n
CCOC(=O)C1(C)CCCN1C(=O)c1ccc2ccccc2c1 (centres undefined),x,n[18.4 µM],x,n,x,x
O=S(O)CO,n,x,n,n,n,x
Nc1cccc(C(=O)N/N=C/c2ccsc2)c1,33,n,54,n,n,n
CC(C)(C)c1ccc(C(=O)O/N=C(\N)c2ccccn2)cc1,n,n,n,n,n,n
CC(C)(C)Sc1ccc([N+](=O)[O-])cc1C(=O)Nc1ccncc1,n,n,52.1,n,n,n
O=C(N/N=C/c1ccsc1)c1cc2ccccc2o1,62,n,41,n,n,n
Cc1nnc(NC(=O)CSc2nnc3ncccn23)s1,n,n,n,n,n,n
O=C(CCC1CCCC1)NCc1ccccn1,n,n,n,n,n,n
O=C(c1sc2cc(F)ccc2c1Cl)N1CCN(c2cccc(Cl)c2)CC1,n,n,n,n,n,n
O=C(CSc1nnc(-c2cccc(F)c2)o1)N1CCOCC1,n,n,n,n,n,n
CC(C)(C)C(=O)Nc1ccc(Cc2ccncc2)cc1,x,n,x,n,x,x
SMILES,CHX counter,RE007 growth inh,Shiga toxin inh,TbPYK inhibitor,FBPA Giardia inh,LmPK inhibitor
c1cnc2ccc(-c3ccc4ncccc4c3)cc2c1,27,n,x,n,n,n
CN(Cc1ccccc1)c1ncnc2c1cnn2-c1ccccc1,55,u,98,n,n,n
CCc1ccc(S(=O)(=O)c2nnn3c2nc(NCc2cccs2)c2sccc23)cc1,x,x,x,n,x,x
COc1ccc(OC)c(-c2nnc(SCC(=O)N3CCOCC3)o2)c1,n,n,n,n,n,n
COc1ccc(-c2nnc(SCC(C)C)o2)cc1,58,n,55,n,n,n
Cc1cccc(OCc2n[nH]c(=S)n2-c2ccccc2)c1,n,n,n,u,n,n
NC(=O)C1CC(=O)N(c2ccc(OCc3ccc(Cl)cc3Cl)cc2)C1 (centres undefined),26,n,n,n,n,n
CCCCN(C)S(=O)(=O)c1cc(-c2cc(C)no2)ccc1C,x,x,x,n[15.4 µM],x,x
CCCc1ccc(OCC(=O)Nc2sc3c(c2C(=O)OC)CCCCC3)cc1,x,x,x,n,x,x
Cc1cc(C(=O)Cn2ncc(Cl)c(Cl)c2=O)c(C)n1CC(F)(F)F,23.5,n,n,n,n,n
COc1ccc(CCNC(=O)c2nn(C)cc2Cl)cc1,27,n,76,n,n,n
N/C(=N\OC(=O)CCC1CCCC1)c1ccccn1,52,n,65,n,n,u
Cc1nn(-c2ccc(F)cc2)c(-n2cccc2)c1C(=O)NCCCN1CCN(c2cccc(Cl)c2)CC1,x,x,x,n,x,x
